Hits are enriched below; roughly 3.2% of the tested compounds scored in any of these assays.
Ecoli rRNA inh: reduced GFP signal of wild-type E. coli, primary screen, bacterial rRNA inhibitor project, GFP/RFP fluorescence, OD600, single point; GFP signal change (wild-type ribosome), % (concentration not given with the values); 350,000 tested, 1.6% active; E. coli WT GFP vs humanized-ribosome RFP mutants, 24 h; hits give low values; DMSO median 0, no signal -100;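 active means significant combined selectivity score with lowered wild-type GFP, culture density cut under 30%, mutant RFP and density less affected; inactive means any of these conditions unmet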
DENV2 CPE: inhibitors of DENV2 cytopathic effect, primary screen, cell-based, plate reader, single concentration. DENV2-infected cells, cytopathic effect rescue. CPE inhibition, % at 9.99 µM. 350,000 tested, 1.7% active. AID 651640, 2012; in the data active means CPE inhibition above about 20%, passing the limit was not always enough; inconclusive means no clear call, values can overlap the other calls; tested in BHK-21 cells;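 further: 0% = median of neutral control wells and 100% = median of positive control wells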
CaV13 FRET inh: Disruptors of the CACNA1D IQ motif to Ca2+-dependent inactivation inhibitor domain association, primary screening, Förster resonance energy transfer in intact living … | 340,000 tested, 0.098% active | HEK cells, CFP/YFP FRET ICDI-IQ, plate reader, 10 min; percent FRET-ratio fall versus neutral wells | inhibition, % at 12.3 µM;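 active means mean replicate inhibition of at least 30% and at least 1% of replicates passing that level; inconclusive means only one of the two criteria is met; inactive means neither criterion is met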;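 further: 0% = median of the neutral control wells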
ERAP1 inh: human ERAP1 aminopeptidase inhibitors, primary screen, biochemical, single point, plate reader | Endoplasmic reticulum aminopeptidase 1 (Homo sapiens), Q9NZ08 | recombinant ERAP1, Leu-AMC fluorescence, 60 min | inhibition, % at 10.7 µM | 340,000 tested, 0.15% active | AID 652197, 2013;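 active means mean replicate inhibition of at least 30%, or all replicates individually reaching that 30% level; inactive means mean below 30% and not every replicate reaching it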;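 further: 0% = neutral control wells and 100% = L-leucinethiol positive control wells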
Target sequence (Q9NZ08 whole entry, looked up): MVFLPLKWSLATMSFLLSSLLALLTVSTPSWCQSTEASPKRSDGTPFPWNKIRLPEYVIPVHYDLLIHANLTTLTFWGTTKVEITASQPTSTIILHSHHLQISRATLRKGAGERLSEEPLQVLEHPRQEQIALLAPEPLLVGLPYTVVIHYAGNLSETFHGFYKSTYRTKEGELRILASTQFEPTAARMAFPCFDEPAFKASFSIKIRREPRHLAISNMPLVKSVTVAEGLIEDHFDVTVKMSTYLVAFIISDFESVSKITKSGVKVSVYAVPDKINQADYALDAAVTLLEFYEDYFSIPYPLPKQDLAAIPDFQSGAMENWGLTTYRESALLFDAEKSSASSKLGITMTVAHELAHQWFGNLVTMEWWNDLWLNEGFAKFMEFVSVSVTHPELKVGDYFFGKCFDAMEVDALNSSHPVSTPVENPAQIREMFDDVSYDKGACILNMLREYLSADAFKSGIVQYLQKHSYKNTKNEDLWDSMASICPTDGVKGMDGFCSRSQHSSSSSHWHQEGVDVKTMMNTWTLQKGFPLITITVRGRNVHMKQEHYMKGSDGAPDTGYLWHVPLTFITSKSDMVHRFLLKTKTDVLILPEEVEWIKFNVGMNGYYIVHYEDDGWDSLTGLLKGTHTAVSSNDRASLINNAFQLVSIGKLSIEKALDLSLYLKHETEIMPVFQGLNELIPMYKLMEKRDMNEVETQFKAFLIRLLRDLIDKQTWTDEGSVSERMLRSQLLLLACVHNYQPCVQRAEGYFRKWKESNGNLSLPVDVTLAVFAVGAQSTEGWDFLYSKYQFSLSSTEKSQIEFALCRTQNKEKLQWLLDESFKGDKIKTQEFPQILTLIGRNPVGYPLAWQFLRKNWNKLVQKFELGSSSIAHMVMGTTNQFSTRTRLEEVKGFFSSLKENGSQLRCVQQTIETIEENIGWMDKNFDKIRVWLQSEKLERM
GSIS activator: GLuc luminescence reporter in INS-1E cells, primary screen for activators of glucose-dependent secretion of insulin | INS-1E GLuc reporter insulin secretion, 2-3 h | activation, % at 16.6 µM | 370,000 tested, 0.61% active | AID 743287, 2014;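 active means lowest replicate activation of at least 40%, so every replicate reaches that level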;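 further: 0% = median of neutral control wells and 100% = median of IBMX positive control wells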
PGC1a acetyl inh: inhibitors of PGC1a acetylation signal, primary screen, cell-based, U2OS, AlphaScreen, inhibitor mode; inhibition, % at 15.6 µM; AlphaScreen anti-acetyl-lysine; with virally co-expressed GCN5 acetyltransferase; 350,000 tested, 0.17% active;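 active means every replicate shows inhibition of at least 40%; inconclusive means mean inhibition at least 40% but some replicate below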;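 further: 0% = neutral control wells and 100% = positive control wells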
AID977621: growth inhibition of wild-type GFP E. coli, dose response, H69 mutant RFP, cherry-pick. activity change, negative = inhibition at 50 µM. E. coli wild-type GFP strain growth, fluorescence, 24 h. 1,900 tested, under 10 active. shares compounds with Ecoli rRNA inh;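 active means Wild-type ribosome reporter drop at least double the humanized mutant ribosome reporter drop, growth loss under a set limit; inconclusive means no clear call, values can overlap the other calls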;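 further: wild-type GFP and H69 mutant RFP strains grown together 50/50 in each well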
AID977628: E. coli growth inhibition, wild-type GFP versus h24 humanized RFP strain, dose response, h24 mutant RFP vs wild-type GFP, cherry-pick | 1,900 tested, under 10 active | shares compounds with Ecoli rRNA inh | activity change, negative = inhibition at 50 µM | AID 977628, 2014 | E. coli WT GFP strain growth, fluorescence, 24 h;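 active means compound lowering the normal-ribosome reporter at least twice as much as the humanized-ribosome reporter, growth loss under a set limit; inconclusive means no clear call, values can overlap the other calls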;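 further: wild-type GFP and h24 humanized RFP strains co-cultured 1 to 1 per well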
Starred values were filed as active, the others as inactive; ? = inconclusive; . = not tested or not shown.

SMILES	Ecoli rRNA inh	DENV2 CPE	CaV13 FRET inh	ERAP1 inh	GSIS activator	PGC1a acetyl inh	AID977621	others
C[C@@H](NC(=O)C[C@@H]1CC[C@@H]2[C@H](COC[C@H](O)CN2C(=O)Nc2cccc(F)c2)O1)c1ccccc1	-21*	-1	.	-1	1	3	.	AID977628=?
CN1CCN(C(=O)C[C@H]2CC[C@H]3[C@@H](COC[C@@H](O)CN3C(=O)Nc3ccc(Cl)cc3)O2)CC1	-19*	-11	.	1	-4	0	.	AID977628=?
COc1cccc(NC(=O)N(C)C[C@@H]2OCc3cnnn3CCCC(=O)N([C@@H](C)CO)C[C@H]2C)c1	0	-6	-6	11	1	7	.
CC(NC(=O)C12CC3CC(C)(CC(C)(C3)C1)C2)c1ccncc1 (stereo unspecified)	-24*	2	-5	-3	-1	0	-20	AID977628=-7.7
COc1cccc(NC(=O)COC(=O)Cc2ccc(Cl)cc2)c1	-36*	.	5	-4	-18	12	-9.5
COc1ccc2c3c(n(C)c2c1)[C@H](CO)N(CC1CC1)CC31CN(C(=O)CC2CC2)C1	0	-2	.	-3	1	-6	.
O=C(Nc1ccccc1F)N[C@H]1CC[C@H](CCNS(=O)(=O)c2ccccc2)O[C@H]1CO	-4	-8	.	-1	-1	1	.
CCC(=O)Nc1ccc2c(c1)C(=O)N(C)[C@@H]1CC[C@@H](CC(=O)N[C@H](C)c3ccccc3)O[C@H]1CO2	1	10	.	2	9	-3	.
O=C(c1ccccc1)c1ccc2nc(-c3ccc(NC(=O)c4ccccc4Br)cc3)[nH]c2c1	-17*	.	.	2	16	-3	.	AID977628=-13
CNC[C@@H]1Oc2ccc(N)cc2CC(=O)N(C)C[C@@H]1C	-3	.	.	.	-6	.	.
O=C(Nc1cc(F)ccc1F)N[C@@H]1CC[C@H](CCn2cc(C3CCCC3)nn2)O[C@H]1CO	-2	-7	.	0	-10	-2	.
C[C@H](O)C#Cc1ccc([C@@H]2[C@@H](CO)N3CCCCN(CC4CCOCC4)C[C@H]23)cc1	1	.	.	.	43	1	.
O=C(C[C@@H]1CC[C@@H]2[C@H](COC[C@H](O)CN2C(=O)Nc2ccc(Cl)cc2)O1)NCc1ccncn1	-22*	7	.	-3	-5	-6	-5.3	AID977628=?
C[C@H](CO)N1C[C@H](C)[C@H](CN(C)CC2CC2)OCCCC[C@H](C)Oc2ccc(NC(=O)Nc3ccccc3)cc2C1=O	0	-4	.	0	8	6	.
C[C@@H]1CN([C@H](C)CO)C(=O)c2cc(NC(=O)c3ccncc3)ccc2O[C@@H]1CN(C)Cc1ccc(-c2ccccc2)cc1	2	4	.	1	5	-6	.
O=C(O)c1ccccc1Nc1cc(Cl)c2nonc2c1[N+](=O)[O-]	-20*	9	-20	1	-14	13	?
COc1ccc(-c2ccccc2)cc1NC(=O)c1ccncc1	-31*	11	-10	-3	5	.	-21
C[C@@H]1CN([C@H](C)CO)C(=O)c2cccc(NC(=O)c3ccc(-c4nccs4)cc3)c2O[C@H]1CN(C)Cc1ccc(C(F)(F)F)cc1	2	.	.	.	-8	1	.
C[C@@H]1CN([C@H](C)CO)C(=O)c2cc(N(C)C)ccc2O[C@H]1CN(C)C(=O)Nc1ccc(F)cc1	2	12	.	1	-9	-1	.
Cc1noc(C)c1S(=O)(=O)Nc1ccc2c(c1)C(=O)N([C@@H](C)CO)C[C@@H](C)[C@@H](CN(C)S(=O)(=O)c1c(C)noc1C)O2	1	.	.	.	8	-4	.
CCCCn1nc(C(=O)NC2CCCCCC2)c2ccccc2c1=O	3	-7	-7	2	2	-1	.
CCOc1ccc(C2NC(=O)NC(C)=C2C(=O)OCc2ccccc2)cc1 (stereo unspecified)	6	0	?	-4	6	.	.
